Test results taken from PubChem BioAssay AID1159580 (chemical genetic matrix, 2015).
Values joined by “and” are separate entries in the source; they are usually repeats but may differ in a detail not shown here. Equal values may be shown once. Screen size: about 5,500 compounds; about 2,000 (36%) were called active. About 18% were inconclusive and are not listed. No stated cut-off is given here; in the data, active means normalized growth mostly below about 0.91 (no sharp cut-off); inconclusive means no clear call, values can overlap the other calls; inactive means mostly above about 0.92. The list shows a part of the results.

Assay: chemical genetic growth profiling, strain panel (AID 1159580);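 further: tested at 20 µM; growth read once vehicle control cultures reached saturation at 30 °C; 1 = growth at the plate median or of vehicle wells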
Conditions: S. cerevisiae deletion strains, growth OD

Measured: normalized growth

CC(C)CCCC(C)[C@H]1CCC2C3CC=C4CC(=O)CC[C@]4(C)C3CC[C@@]21C (stereo not given in full)
active: locus YLR262C, strain YPT6 (second series), stronger effect = lower value 0.855 | locus YLR418C, strain cdc73, stronger effect = lower value 0.753 | locus YNL307C, strain MCK1, stronger effect = lower value 0.842
inactive: locus YAL021C, strain ccr4, stronger effect = lower value 0.976 | locus YAL026C, strain drs2, stronger effect = lower value 0.985 | locus YAL030W, strain snc1, stronger effect = lower value 0.989 | locus YBL061C, strain skt5, stronger effect = lower value 1 | locus YBR009C, strain hhf1, stronger effect = lower value 1.04 | locus YBR021W, strain FUR4, stronger effect = lower value 0.962 | locus YBR023C, strain chs3, stronger effect = lower value 0.988 | locus YBR171W, strain sec66, stronger effect = lower value 0.992 | locus YBR229C, strain ROT2, stronger effect = lower value 0.961 | locus YBR231C, strain swc5, stronger effect = lower value 1.01 | locus YBR279W, strain paf1, stronger effect = lower value 1 | locus YCL011C, strain gbp2, stronger effect = lower value 0.986 | locus YCL016C, strain dcc1, stronger effect = lower value 1 | locus YCL029C, strain bik1, stronger effect = lower value 0.999 | locus YCL061C, strain MRC1, stronger effect = lower value 0.99 | locus YCL069W, strain vba3, stronger effect = lower value 0.994 | locus YCR088W, strain abp1, stronger effect = lower value 0.99 | locus YDL005C, strain med2, stronger effect = lower value 0.99 | locus YDL035C, strain GPR1, stronger effect = lower value 0.953 | locus YDL040C, strain nat1, stronger effect = lower value 0.975 | locus YDL074C, strain BRE1, stronger effect = lower value 0.937 | locus YDL101C, strain DUN1, stronger effect = lower value 0.971 | locus YDL185W, strain tfp1, stronger effect = lower value 0.982 | locus YDL192W, strain arf1, stronger effect = lower value 0.932 | locus YDR001C, strain nth1, stronger effect = lower value 0.99 | locus YDR069C, strain doa4, stronger effect = lower value 1 | locus YDR101C, strain arx1, stronger effect = lower value 1.03 | locus YDR137W, strain rgp1, stronger effect = lower value 0.895 | locus YDR150W, strain NUM1, stronger effect = lower value 0.978 | locus YDR159W, strain sac3, stronger effect = lower value 0.999 | locus YDR162C, strain NBP2, stronger effect = lower value 0.939 | locus YDR195W, strain ref2 1.03 | locus YDR297W, strain sur2, stronger effect = lower value 0.994 | locus YDR318W, strain mcm21, stronger effect = lower value 0.922 | locus YDR334W, strain swr1, stronger effect = lower value 0.968 | locus YDR335W, strain msn5, stronger effect = lower value 0.984 | locus YDR388W, stronger effect = lower value 0.964 | locus YDR392W, strain spt3, stronger effect = lower value 0.932 | locus YDR502C, strain sam2, stronger effect = lower value 0.947 | locus YEL003W, strain gim4, stronger effect = lower value 0.987 | locus YEL037C, strain rad23, stronger effect = lower value 0.986 | locus YEL061C, strain CIN8 (second series), stronger effect = lower value 0.991 | locus YEL061C, strain CIN8, stronger effect = lower value 0.988 | locus YER015W, strain faa2, stronger effect = lower value 0.992 | locus YER016W, strain bim1, stronger effect = lower value 0.987 | locus YER110C, stronger effect = lower value 0.98 | locus YER111C, strain swi4, stronger effect = lower value 0.997 | locus YER155C, strain BEM2 (second series), stronger effect = lower value 1.01 | locus YER155C, strain BEM2, stronger effect = lower value 1.01 | locus YER167W, strain BCK2, stronger effect = lower value 0.993 | locus YFR010W, strain ubp6, stronger effect = lower value 0.991 | locus YGL078C, strain dbp3, stronger effect = lower value 0.98 | locus YGL086W, strain mad1, stronger effect = lower value 0.997 | locus YGL167C, strain pmr1, stronger effect = lower value 0.996 | locus YGL173C, strain kem1, stronger effect = lower value 0.995 | locus YGL227W, strain vid30, stronger effect = lower value 0.995 | locus YGL240W, strain doc1, stronger effect = lower value 1.04 | locus YGL248W, strain PDE1, stronger effect = lower value 0.922 | locus YGL253W, strain hxk2, stronger effect = lower value 0.976 | locus YGR135W, strain pre9, stronger effect = lower value 0.942 | locus YGR252W, strain gcn5, stronger effect = lower value 0.839 | locus YHR013C, strain ard1, stronger effect = lower value 0.989 | locus YHR027C, strain rpn1, stronger effect = lower value 0.987 | locus YHR030C, strain SLT2, stronger effect = lower value 1 and 1.02 | locus YHR079C, strain IRE1 (second series), stronger effect = lower value 0.992 | locus YHR079C, strain IRE1, stronger effect = lower value 0.997 | locus YHR094C, strain hxt1, stronger effect = lower value 0.986 | locus YHR129C, strain ARP1, stronger effect = lower value 0.974 | locus YHR142W, strain chs7, stronger effect = lower value 0.903 | locus YHR200W, strain rpn10, stronger effect = lower value 0.958 | locus YIL066C, strain RNR3, stronger effect = lower value 0.952 | locus YIL073C, strain SPO22, stronger effect = lower value 0.936 | locus YIL125W, strain kgd1, stronger effect = lower value 0.987 | locus YIR030C, strain dcg1, stronger effect = lower value 0.979 | locus YJL092W, strain hpr5, stronger effect = lower value 0.978 | locus YJL095W, strain BCK1 (second series), stronger effect = lower value 0.989 | locus YJL095W, strain BCK1, stronger effect = lower value 0.83 and 1 | locus YJL115W, strain asf1, stronger effect = lower value 0.974 | locus YJL129C, strain trk1, stronger effect = lower value 0.935 | locus YJL134W, strain LCB3, stronger effect = lower value 0.982 | locus YJL154C, strain vps35, stronger effect = lower value 0.993 | locus YJL164C, strain tpk1, stronger effect = lower value 0.95 | locus YJL166W, strain qcr8, stronger effect = lower value 0.986 | locus YJL168C, strain set2, stronger effect = lower value 0.996 | locus YJL187C, strain SWE1 (second series), stronger effect = lower value 0.968 | locus YJL187C, strain SWE1, stronger effect = lower value 1 | locus YJR043C, strain POL32, stronger effect = lower value 0.958 | locus YJR066W, strain TOR1, stronger effect = lower value 0.928 | locus YJR075W, strain HOC1, stronger effect = lower value 0.968 | locus YKL009W, strain mrt4, stronger effect = lower value 0.943 | locus YKL068W, stronger effect = lower value 0.993 | locus YKL085W, strain MDH1 (second series), stronger effect = lower value 0.99 | locus YKL085W, strain MDH1, stronger effect = lower value 0.99 | locus YKL160W, strain elf1, stronger effect = lower value 0.965 | locus YKL190W, strain CNB1, stronger effect = lower value 0.984 | locus YKR001C, strain vps1, stronger effect = lower value 0.914 | locus YKR026C, strain gcn3, stronger effect = lower value 0.993 | locus YKR091W, strain srl3, stronger effect = lower value 0.994 | locus YLL001W, strain dnm1, stronger effect = lower value 0.988 | locus YLL026W, stronger effect = lower value 0.988 | locus YLL041C, strain sdh2, stronger effect = lower value 0.981 | locus YLR027C, strain aat2, stronger effect = lower value 0.981 | locus YLR039C, strain RIC1, stronger effect = lower value 0.696 | locus YLR058C, strain SHM2, stronger effect = lower value 0.967 | locus YLR102C, strain apc9, stronger effect = lower value 0.989 | locus YLR113W, strain HOG1, stronger effect = lower value 0.91 | locus YLR221C, strain rsa3, stronger effect = lower value 0.949 | locus YLR258W, strain gsy2, stronger effect = lower value 1.01 | locus YLR262C, strain YPT6, stronger effect = lower value 0.66 | locus YLR268W, strain sec22, stronger effect = lower value 0.974 | locus YLR320W, strain mms22, stronger effect = lower value 0.999 | locus YLR330W, strain CHS5, stronger effect = lower value 0.985 | locus YLR342W, strain FKS1 (second series), stronger effect = lower value 0.946 | locus YLR342W, strain FKS1, stronger effect = lower value 1.01 | locus YLR357W, strain rsc2, stronger effect = lower value 1.02 | locus YLR370C, strain arc18, stronger effect = lower value 0.99 | locus YLR371W, strain rom2, stronger effect = lower value 0.989 | locus YLR384C, strain iki3, stronger effect = lower value 0.995 | locus YML016C, strain PPZ1, stronger effect = lower value 0.996 | locus YML032C, strain rad52, stronger effect = lower value 0.91 | locus YML120C, strain ndi1, stronger effect = lower value 0.949 | locus YML124C, strain tub3, stronger effect = lower value 0.995 | locus YMR058W, strain fet3, stronger effect = lower value 0.981 | locus YMR078C, strain ctf18, stronger effect = lower value 0.981 | locus YMR125W, strain sto1, stronger effect = lower value 0.985 | locus YMR129W, stronger effect = lower value 1 | locus YMR205C, strain PFK2, stronger effect = lower value 1.03 | locus YMR223W, strain ubp8, stronger effect = lower value 0.925 | locus YMR231W, strain pep5, stronger effect = lower value 1 | locus YMR307W, strain GAS1, stronger effect = lower value 0.875 | locus YNL067W, strain RPL9B, stronger effect = lower value 0.987 | locus YNL071W, strain lat1, stronger effect = lower value 0.978 | locus YNL183C, strain NPR1, stronger effect = lower value 0.937 | locus YNL209W, strain ssb2, stronger effect = lower value 1 | locus YNL233W, strain BNI4, stronger effect = lower value 0.932 | locus YNL248C, strain rpa49, stronger effect = lower value 0.93 | locus YNL250W, strain rad50, stronger effect = lower value 0.965 | locus YNL271C, strain bni1, stronger effect = lower value 0.977 | locus YNL298W, strain CLA4, stronger effect = lower value 0.979 | locus YNL322C, strain KRE1 (second series), stronger effect = lower value 0.99 | locus YNL322C, strain KRE1, stronger effect = lower value 0.991 | locus YNR049C, strain mso1, stronger effect = lower value 0.986 | locus YNR052C, strain pop2, stronger effect = lower value 0.98 | locus YOL006C, strain TOP1, stronger effect = lower value 1.01 | locus YOL012C, strain htz1 1.02 | locus YOL147C, strain pex11, stronger effect = lower value 0.989 | locus YOR001W, strain rrp6, stronger effect = lower value 0.933 | locus YOR061W, strain CKA2, stronger effect = lower value 0.954 | locus YOR069W, strain VPS5, stronger effect = lower value 0.988 | locus YOR070C, strain gyp1, stronger effect = lower value 0.978 | locus YOR080W, strain dia2, stronger effect = lower value 0.996 | locus YOR083W, strain WHI5, stronger effect = lower value 0.944 | locus YOR106W, strain vam3, stronger effect = lower value 0.965 | locus YOR136W, strain idh2, stronger effect = lower value 0.993 | locus YOR144C, strain elg1, stronger effect = lower value 0.993 | locus YOR184W, strain ser1, stronger effect = lower value 0.945 | locus YOR231W, strain MKK1, stronger effect = lower value 0.965 | locus YOR265W, strain rbl2, stronger effect = lower value 0.986 | locus YOR270C, strain vph1, stronger effect = lower value 0.922 | locus YOR290C, strain snf2, stronger effect = lower value 0.959 | locus YOR316C, strain cot1, stronger effect = lower value 0.988 | locus YPL051W, strain arl3, stronger effect = lower value 0.956 | locus YPL078C, strain atp4, stronger effect = lower value 0.951 | locus YPL106C, strain sse1, stronger effect = lower value 1.03 | locus YPL240C, strain hsp82, stronger effect = lower value 0.989 | locus YPL241C, strain CIN2, stronger effect = lower value 0.995 | locus YPL256C, strain CLN2, stronger effect = lower value 1.01 | locus YPR119W, strain clb2, stronger effect = lower value 1 | locus YPR141C, strain kar3, stronger effect = lower value 0.988 | locus YPR163C, strain tif3, stronger effect = lower value 0.977 | locus YPR167C, strain met16, stronger effect = lower value 0.96 | strain wtn01, stronger effect = lower value 1.02
